HT1080 IDH1KD tx: toxicity to HT-1080 IDH1 knockdown cells (counter line); HT-1080 IDH1 knockdown viability, ATP luminescence, 48 h; Potency, µM (series often up to 46.1 µM), for inactives: at the top dose activity, negative = toxicity, hits mostly cytotoxic; actives 2% (n = 360,000);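 note: 0% = DMSO wells and -100% = cell-free medium wells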
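IDH1KD HT-1080 cells, 750/well, RPMI + 5% FBS; compound pinned after 2 h settling; 48 h, 37 °C; CellTiter-Glo luminescence; % activity normalised to DMSO and no-cell wells; curves fitted, classed by r2 and efficacy.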
KB-3-1 cytotox: KB-3-1 parental cell cytotoxicity; Potency, µM (top dose mostly 46.1 µM), usual class: cytotoxic; KB-3-1 viability, CellTiter-Glo ATP luminescence, 72 h; actives 1.4% (n = 400,000); AID 1347075; note: % is set by controls: 0 for no effect and ±100 for the full control effect; nearly all actives have a fitted effect of over 60% in size
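Parental KB-3-1 adenocarcinoma cells in phenol-red-free DMEM with 10% FBS were pin-treated with compounds at several concentrations, incubated 72 h at 37 °C, and viability read by CellTiter-Glo luminescence; concentration-effect curves were fitted after normalization.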
HT1080NT lethal: kills 2HG-producing HT-1080-NT fibrosarcoma cells. AID 686970. HT-1080-NT fibrosarcoma viability, CellTiter-Glo ATP luminescence, 48 h. actives 1.6% (n = 360,000). Potency, µM (highest dose often 46.1 µM), for the others: at the top dose activity, negative = less viability, most hits filed as cytotoxic;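 note: NT is the 2HG producing partner of a matched IDH1 knockdown line; 0% = DMSO-treated cells and -100% = media-only wells without cells; nearly all actives have a fitted effect of over 55% in size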
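Read-out is CellTiter-Glo luminescence after 10 minutes at room temperature, following 48 hours' compound treatment of HT-1080-NT cells (750 cells/well, RPMI, 5% FBS, 37 degrees C).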
HepG2 viability: HepG2 cytotoxicity, counter-screen for TGF-b inhibitors | HepG2 CAGA-GFP viability, ATP luminescence, 18 h | Potency, µM (highest dose often 46.1 µM), without a hit: top-dose activity change, negative = cytotoxicity, most hits filed as cytotoxic | actives 0.76% (n = 410,000)
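CellTiter-Glo luminescence gave cytotoxicity after 18 hours at 37 degrees C. The cells were HepG2 CAGA-GFP in 1% FBS DMEM, stimulated with 500 pg/mL TGF-beta after compound addition. %Activity was normalised to no-cell wells (complete cell-killing) and DMSO (no toxicity), and curves were fitted and classified.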
KB-V1 MDR tox: kills drug-selected multidrug resistant KB-V1 cells; actives 3.4% (n = 400,000); Potency, µM (top dose mostly 46.1 µM), most hits filed as cytotoxic; KB-V1 MDR cells viability, CellTiter-Glo, 72 h; note: % is set by controls: 0 for no effect and ±100 for the full control effect; nearly all actives have a fitted effect of over 60% in size
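Drug-selected KB-V1 cells, grown in DMEM lacking phenol red with 10% FBS, receive compound titrations; after three days at 37 degrees C, surviving cell ATP is quantified by CellTiter-Glo luminescence and responses normalized and curve-fitted.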
TGFb inhibitor: inhibitors of TGF-b signaling. HepG2 CAGA-GFP TGF-b/SMAD3 reporter, GFP fluorescence, 18 h; TGF-beta stimulated, 500 pg/mL final. Potency, µM (top dose mostly 46.1 µM), inactives show at the highest dose activity, negative = inhibition, most hits filed as inhibitors. actives 1.2% (n = 410,000); note: % is set by controls: 0 for no effect and ±100 for the full control effect; nearly all actives have a fitted effect of over 65% in size
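HEPG2 CAGA-GFP cells (1000/well, DMEM with 1% FBS) were pre-incubated 2 h at 37 degrees C, given compound by pin tool, then stimulated with TGF-beta at 500 pg/mL final for 18 h before per-cell GFP fluorescence imaging.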
Numbers without * were called inactive; i = inactive; ? = inconclusive; nt = no result given; [ ] = dose if it differs, or a comment. Shown are actives, neighbours in structure and some others; about 6.6% of the full set was active somewhere. Calls come from the whole dose curve; as a rule, active = well fitted curve in the direction sought with a large enough effect; inconclusive = small, poorly fitted or top-dose-only effect, or another doubt; inactive = no such curve, though single readings can be large; an effect the other way counts as inactive or inconclusive. Potency is the fitted concentration of half-maximal effect.

SMILES	HT1080 IDH1KD tx	KB-3-1 cytotox	HT1080NT lethal	HepG2 viability	KB-V1 MDR tox	TGFb inhibitor
CCOc1ccc(N(C)C(=O)c2oc(=O)c3ccccc3c2-c2ccccc2)cc1	nt	nt	nt	-31%	nt	16µM*
C=C1C=C(C(F)F)n2ncc(C(=O)NCc3ccc(Cl)cc3)c2N1	nt	i	nt	-2%	i	2%
Cc1ccc2nc(NC(=O)c3ccccn3)sc2c1	2.3µM*	?	15µM*	-51%	?	0%
COc1ccc(S(=O)(=O)N2CCOCC2)cc1NS(=O)(=O)c1ccc(F)c(F)c1	-5%	i	-5%	-2%	23µM*	-2%
CCOC(=O)c1cc(-c2ccc(OC)cc2)n(CCC(=O)NCCc2ccc(OCC)c(OCC)c2)c1C	nt	nt	nt	-13%	nt	-33%
COc1cc(S(=O)(=O)NCCOC23CC4CC(CC(C4)C2)C3)c(OC)cc1Cl	6%	?	9%	1%	5.8µM*	?
O=S(=O)(c1ccccc1)c1nc(Nc2cccc(O)c2)sc1Cl	-1%	16µM*	0%	-31%	?	?
COc1cc(CN(C(=O)c2ccc(C)cc2)c2ccccn2)cc(OC)c1OC	nt	?	nt	-24%	i	-23%
CSC1=NC(C(Cl)(Cl)Cl)N=C(c2ccc(C)cc2)N1 (stereo not drawn)	0.65µM*	1µM*	0.37µM*	9%	1.3µM*	?
COc1ccc(CCNC(=O)CCN2C(=O)C(C)Oc3ccc(C)cc32)cc1OC (stereo not drawn)	-13%	i	0%	1%	8.2µM*	0%
O=C(Nc1ccccc1)c1cccc(S(=O)(=O)N2CCCCC2)c1	1%	i	-2%	3%	i	-13%
COc1ccccc1-c1cc(C(F)(F)F)nc(S(C)(=O)=O)n1	18µM*	?	?	-116%	?	?
NCCCN(Cc1ccccc1)c1ccc(Br)cn1	-19%	nt	-27%	nt	nt	nt
CCN(CC)S(=O)(=O)c1ccc(S(=O)(=O)Nc2c(C)nn(C)c2C)cc1	?	?	16µM*	-17%	i	-11%
O=C1CC(=O)OC(c2ccc([N+](=O)[O-])cc2)O1	4.6µM*	i	16µM*	-57%	?	?
CCCCCn1c(CN2CCN(CCO)CC2)nc2c1c(=O)n(C)c(=O)n2C	-1%	i	-4%	-28%	i	-8%
CCCSc1nsc(NC(=O)C(c2ccccc2)c2ccccc2)n1	?	26µM*	?	6.3µM*	?	18µM*
O=c1c2ccccc2nc(-c2ccccc2)n1CCN1CCOCC1	-1%	i	7%	-2%	i	4%
CC(C)(C)c1nnc(NS(=O)(=O)c2cc(Cl)ccc2Cl)s1	-2%	i	-1%	-5%	i	-28%
Cc1ccc(NC(=O)Cn2nnc(C(=O)NCc3cccs3)c2N)c(C)c1	?	i	-23%	-19%	i	12%
NC(CSC(c1ccccc1)(c1ccccc1)c1ccccc1)C(=O)O (stereo not drawn)	?	3.7µM*	?	15%	?	?
CCOC(=O)c1cnc(SC)nc1Nc1cccc2ccccc12	9%	i	-6%	-15%	12µM*	6%
CC(O)(CS(=O)(=O)Cc1ccccc1Cl)C(=O)Nc1cccc(C(F)(F)F)c1 (stereo not drawn)	-30%	i	?	-13%	i	15%
FC(F)(F)c1nnc2c(Sc3ccc(Cl)cc3)nc3ccccc3n12	8%	3.7µM*	?	-54%	?	?
O=C(NC(c1ccccc1)c1ccsc1)C1CCN(Cc2ccccc2)CC1 (stereo not drawn)	7%	i	-5%	-4%	i	22%
SMILES	HT1080 IDH1KD tx	KB-3-1 cytotox	HT1080NT lethal	HepG2 viability	KB-V1 MDR tox	TGFb inhibitor
CCCCC[C@@H](C)N1C[C@@H](COCc2ccccc2)Oc2cc(N3CC[C@H](O)C3)ccc2S1(=O)=O	?	?	?	nt	i	nt
CCOC(=O)CC1c2cc(OCC)c(OCC)cc2CCN1C(=O)Nc1cccc(Cl)c1 (stereo not drawn)	nt	nt	nt	-22%	nt	-11%
Cc1ccc(CN=C2Nc3ccccc3CS2)cc1	-1%	?	-5%	-21%	13µM*	-2%
COc1ccc(N(CC(=O)Nc2ccccc2OC)S(=O)(=O)c2ccc(NC(C)=O)cc2)cc1	?	21µM*	?	4%	?	0%
Cc1ccccc1/C=C1\CCCc2ccccc2C1=O	-16%	i	-15%	-28%	i	-4%
COc1cc(/C=C2\SC(=Nc3ccccc3)N(CCc3c[nH]c4ccccc34)C2=O)ccc1OC(C)C(=O)O (stereo not drawn)	-30%	i	-18%	-18%	i	-17%
Cc1ccc(NC(=O)c2cc(-c3ccccc3)nn2-c2ccccc2)c(Br)c1	14%	?	22%	2%	i	-2%
O=C(Nc1ccc(C#Cc2ccccc2)cc1)C1CC1	nt	i	nt	-21%	15µM*	42%
COc1ccc(N2CC(NC(=O)c3ccco3)CC2=O)cc1 (stereo not drawn)	nt	nt	nt	3%	nt	-16%
COc1ccc(NC(=O)Cc2ccc(Cl)c(Cl)c2)cn1	-2%	i	-4%	-11%	i	-14%
O=[N+]([O-])c1ccc(Sc2ncccn2)c([N+](=O)[O-])c1	13µM*	i	29µM*	20µM*	i	?
CN(C)c1ccc(-c2ccnc3c2CC(C)(C(=O)Nc2ccc(Cl)c(C(F)(F)F)c2)O3)cc1 (stereo not drawn)	?	16µM*	?	-37%	?	?
O=C(Nc1ccccc1)C(=O)Nc1ccc2c(c1)N(C(=O)C1CC1)CCC2	?	23µM*	?	-75%	?	12%
OCCNc1nc(-c2cccs2)nc2ccccc12	-5%	nt	-5%	nt	nt	nt
CCOC(=O)CCC(NC(=O)c1ccc(Nc2nc3ccccc3nc2C(=O)OCC)cc1)C(=O)OCC (stereo not drawn)	9%	i	8%	15%	9.2µM*	-3%
CCOc1ccc2nc(C)cc(Nc3cccc([N+](=O)[O-])c3)c2c1	18µM*	i	-28%	-101%	15µM*	?
COc1ccc(-n2nnnc2S(=O)(=O)CC(=O)N2CCCCC2)cc1	21µM*	21µM*	21µM*	13µM*	?	?

Screening results as filed in PubChem.
